A selection: hits, their analogues and other compounds. The true share with any hit is near 8%.
SW480 rerep: DNA re-replication induction in SW480 cells. SW480 DNA re-replication, Hoechst DNA content imaging, 48 h. Potency, µM (doses to about 46.1 µM), most hits filed as activators. actives 1.8% (n = 340,000); further: nearly all actives have a fitted effect of over 55% in size
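Compounds, transferred as 23 nL by pin tool, were incubated with cells for 48 hr; DNA content per nucleus was then quantified by Hoechst staining and fluorescence plate imaging.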
KB-3-1 tox: KB-3-1 parental cell cytotoxicity; AID 1347075; KB-3-1 viability, CellTiter-Glo ATP luminescence, 72 h; actives 1.4% (n = 400,000); Potency, µM (highest dose often 46.1 µM), hits mostly cytotoxic; further: nearly all actives have a fitted effect of over 60% in size
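Luminescent ATP read-out (CellTiter-Glo) measures survival of drug-naive KB-3-1 cells after 72 h compound exposure at 37 °C. Titration series was screened from lowest to highest concentration, with DMSO vehicle plates as background controls.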
HT1080NT lethal: kills 2HG-producing HT-1080-NT fibrosarcoma cells; HT-1080-NT fibrosarcoma viability, CellTiter-Glo ATP luminescence, 48 h; Potency, µM (series often up to 46.1 µM), hits mostly cytotoxic; actives 1.6% (n = 360,000);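 further: NT is the 2HG producing partner of a matched IDH1 knockdown line; nearly all actives have a fitted effect of over 55% in size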
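Viability by CellTiter-Glo luminescence after 48 h compound exposure at 37C of HT-1080-NT cells (750/well, RPMI, 5% FBS). % activity scaled between DMSO wells and medium-only wells, then curve-fitted and categorized by curve class.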
KB-V1 MDR tox: kills drug-selected multidrug resistant KB-V1 cells. Potency, µM (series often up to 46.1 µM), actives largely listed as cytotoxic. actives 3.4% (n = 400,000). KB-V1 MDR cells viability, CellTiter-Glo, 72 h. AID 1347076; further: nearly all actives have a fitted effect of over 60% in size
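Drug-selected KB-V1 cells, grown in DMEM lacking phenol red with 10% FBS, receive compound titrations; after three days at 37 degrees C, surviving cell ATP is quantified by CellTiter-Glo luminescence and responses normalized and curve-fitted.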
HT1080 IDH1KD tx: HT-1080 IDH1 knockdown cell toxicity (counter line); AID 686971; actives 2% (n = 360,000); Potency, µM (highest dose often 46.1 µM), actives largely listed as cytotoxic; HT-1080 IDH1 knockdown viability, ATP luminescence, 48 h
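Cytotoxicity counter-line: IDH1KD HT-1080, 48 h, CellTiter-Glo. Curves classed by r2, magnitude and activity.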
MCF10A rerep: DNA re-replication induction in MCF 10a cells; MCF 10A DNA re-replication, Hoechst nuclear intensity, 48 h; Potency, µM (doses to about 46.1 µM), usual class: activators; actives 2.9% (n = 350,000); further: nearly all actives have a fitted effect of over 50% in size
Large screens that a line does not name were inactive; ! = a repeat was not active. The call rests on the fitted dose curve; in most records, active means well fitted curve in the direction sought with a large enough effect; inconclusive means small, poorly fitted or top-dose-only effect, or another doubt; inactive means no such curve, though single readings can be large; an effect the other way counts as inactive or inconclusive.

CC(C)(C#CC(O)(c1ccccc1)c1ccccc1)N1CCCC1	MCF10A rerep 0.82µM
COc1ccc(S(=O)(=O)Cc2ccc(C(=O)N3CCN(c4cccc(C)c4)C(C)C3)o2)cc1 (stereo unspecified)	SW480 rerep 15µM, KB-3-1 tox 3.3µM, HT1080NT lethal 2.6µM, HT1080 IDH1KD tx 12µM, MCF10A rerep 6.5µM
Cc1c(CCO)sc[n+]1CC(=O)c1ccc(F)cc1	none (no result: SW480 rerep, HT1080NT lethal, HT1080 IDH1KD tx, MCF10A rerep)
O=C(Cc1ccc(F)cc1)Nc1nc(-c2ccc(F)cc2)cs1	none
COc1cc(/C=N/O)cc(Br)c1OCC(=O)NCc1ccccc1	KB-V1 MDR tox 16µM
CCCCN1C(=O)C(O)=C(C(C)=O)C1c1ccccc1 (stereo unspecified)	none
COc1ccccc1NC1=C(Cl)C(=O)N(c2ccccc2)C1=O	SW480 rerep 10µM
Cc1cccc(NC(=S)/N=C(\N)Nc2nc(C)c3cc(C)ccc3n2)c1	SW480 rerep inconclusive, KB-V1 MDR tox 23.1µM
Nc1cccc(NC(=O)c2ccco2)c1	KB-V1 MDR tox inconclusive
Clc1cccc(-c2nc(NCCCN3CCOCC3)c3ccccc3n2)c1	HT1080NT lethal 20.6µM, HT1080 IDH1KD tx inconclusive
Cc1cc(NC(=O)CCN2C(=O)C3C4CCC(C4)C3C2=O)c(C)cc1Br (stereo unspecified)	KB-V1 MDR tox 15µM
Nc1ccccc1C(=O)NNC1=C(C(=O)C(F)(F)F)CCC1	SW480 rerep inconclusive, KB-3-1 tox inconclusive, HT1080 IDH1KD tx inconclusive
Cc1ccc(-c2nc(C#N)c(NCCN3CCCCC3)o2)cc1	KB-V1 MDR tox 23µM
COc1ccc(N2C(=O)C3CCCN3C2c2ccccc2)cc1 (stereo unspecified)	none
CCCn1nc(Oc2nc(SC)nc(N(C)C)n2)ccc1=O	KB-3-1 tox inconclusive, KB-V1 MDR tox inconclusive
COc1ccc(Cl)cc1NC(=O)Cn1nnc(C(=O)NCc2cccs2)c1N	KB-3-1 tox 7.3µM, KB-V1 MDR tox inconclusive (no result: SW480 rerep, HT1080NT lethal, HT1080 IDH1KD tx, MCF10A rerep)
Cc1ccc(-c2nn(-c3ccccc3)cc2/C=C/C(=O)Nc2nccs2)cc1	HT1080NT lethal 16µM, HT1080 IDH1KD tx 9.2µM, MCF10A rerep inconclusive
CC(C)c1ccc(NC(=S)NCc2cccs2)cc1	SW480 rerep inconclusive, HT1080NT lethal 11µM, KB-V1 MDR tox 23µM, HT1080 IDH1KD tx inconclusive, MCF10A rerep inconclusive
Cc1sc2ncnc(N3CCC(C(=O)Nc4ccccc4C(C)(C)C)CC3)c2c1C	SW480 rerep inconclusive, KB-V1 MDR tox inconclusive
CCOC(=O)C1=C(C)Nc2nc(C)nn2C1c1ccc(C)cc1 (stereo unspecified)	none
CCc1nc(Nc2ccncc2)c2oc3ccccc3c2n1	SW480 rerep 18µM, KB-3-1 tox 8.2µM, HT1080NT lethal inconclusive, HT1080 IDH1KD tx 23µM, MCF10A rerep inconclusive
O=C(Nc1nnc(C2CCCCC2)s1)c1ccco1	KB-V1 MDR tox inconclusive
CCOC(=O)c1c(NC(=O)CSc2nnnn2-c2ccccc2)sc2c1CC(C)(C)NC2(C)C	SW480 rerep inconclusive, HT1080NT lethal inconclusive, HT1080 IDH1KD tx 23.1µM, MCF10A rerep inconclusive
NC(=O)CSc1nnc2n(-c3ccccc3)c(=O)c3c4c(sc3n12)CCCCC4	none
Cc1cc(C(=O)CSCCCn2c(=O)[nH]c3ccccc32)c(C)n1C	none
CCOc1ccc(C(=O)Nc2cnn(Cc3ccc(Cl)c(Cl)c3)c2)cc1	KB-3-1 tox inconclusive, HT1080NT lethal inconclusive, KB-V1 MDR tox 2.6µM, HT1080 IDH1KD tx inconclusive, MCF10A rerep 0.65µM
Cc1cc(Cl)ccc1NC(=S)NCc1cccs1	HT1080NT lethal 18µM, KB-V1 MDR tox inconclusive, HT1080 IDH1KD tx inconclusive
O=C(Oc1ccc(N(Cc2cccs2)C2=NS(=O)(=O)c3ccccc32)cc1)c1ccc(Cl)cc1	none
Cc1ccc(Cn2ncc(Cl)c(Cl)c2=O)cc1	SW480 rerep inconclusive, HT1080NT lethal inconclusive, HT1080 IDH1KD tx inconclusive, MCF10A rerep inconclusive
COc1ccc(S(=O)(=O)N(C)CC(=O)Nc2ccccc2C(F)(F)F)cc1Cl	KB-V1 MDR tox 15µM
COc1ccc2oc(C(=O)N3CCN(S(=O)(=O)c4ccc(F)cc4)CC3)c(C)c2c1	MCF10A rerep inconclusive
O=C(COc1ccc(Cl)cc1)Nc1ccc(C(=O)O)cc1NC(=O)COc1ccc(Cl)cc1	KB-V1 MDR tox inconclusive
Cc1ccc(-c2cc(-c3ccc(Cl)cc3)c(C#N)c(N)n2)o1	SW480 rerep 2.6µM, MCF10A rerep 2.9µM
COC(=O)c1c(C)[nH]c(C(=O)C(C)OC(=O)C2CC2)c1C (stereo unspecified)	KB-3-1 tox inconclusive, KB-V1 MDR tox 12µM
CC1CCN(CC(=O)Nc2ccc(S(=O)(=O)N3CCC(C)CC3)cc2)CC1	KB-3-1 tox inconclusive, KB-V1 MDR tox inconclusive, MCF10A rerep inconclusive
Cc1cc(NC(=O)CSc2ccccc2)no1	none
COc1ccc(-c2nnc(SCCC(=O)O)n2-c2ccccc2)cc1	KB-3-1 tox 18.4µM
CCOc1c(Cl)cc(C(=O)Nc2ccccc2C(=O)O)cc1Cl	none
COCCNc1nc(NCC2CCCCC2)c2sc(-c3ccccc3)cc2n1	KB-3-1 tox inconclusive, HT1080NT lethal 18µM, KB-V1 MDR tox inconclusive, HT1080 IDH1KD tx 18µM (no result: SW480 rerep, MCF10A rerep)
CN(C)c1nc(N)nc(CSc2ncc(Cl)cc2Cl)n1	KB-V1 MDR tox 15µM, MCF10A rerep inconclusive
CC(C)CCn1c(Oc2ccccc2Cl)nc2c1c(=O)n(C)c(=O)n2C	HT1080NT lethal inconclusive, KB-V1 MDR tox inconclusive, HT1080 IDH1KD tx inconclusive, MCF10A rerep inconclusive
CN(C)CCCNC(=O)c1cccc(-c2ccc3nccn3c2)c1	none (no result: SW480 rerep, MCF10A rerep)
O=C1CCn2c1c(O)c1ccccc1c2=O	KB-3-1 tox inconclusive, KB-V1 MDR tox inconclusive
CCO[C@@H]1OC(C(=O)NCc2nc3ccccc3[nH]2)=C[C@H](C2CC2)[C@H]1CCCO	SW480 rerep inconclusive, KB-3-1 tox 5.2µM, HT1080NT lethal 18µM, HT1080 IDH1KD tx inconclusive, MCF10A rerep inconclusive
O=C(Nc1ccc(Cl)cc1)c1nc[nH]c1C(=O)NCCCCNC(=O)c1[nH]cnc1C(=O)Nc1ccc(Cl)cc1	KB-3-1 tox inconclusive, KB-V1 MDR tox 21µM
O=C(CNC(=O)c1ccc(-c2ccccc2)cc1)Nc1ccc(S(=O)(=O)Nc2ncccn2)cc1	none
N#CC1=C(N)C2=CCCC[C@H]2[C@H](c2ccccc2)C1(C#N)C#N	HT1080NT lethal inconclusive, KB-V1 MDR tox inconclusive, HT1080 IDH1KD tx inconclusive, MCF10A rerep inconclusive
CN1CCN(C2=Cc3ccccc3Sc3cc(F)ccc32)CC1	KB-3-1 tox inconclusive, HT1080NT lethal 15.8µM, KB-V1 MDR tox inconclusive, HT1080 IDH1KD tx inconclusive
COc1cccc2nc3c(C(=O)NCCN(C)C)cccc3cc12	SW480 rerep 9.2µM, KB-3-1 tox inconclusive, HT1080NT lethal inconclusive, KB-V1 MDR tox 9.2µM, HT1080 IDH1KD tx 9.2µM
CCc1ccc(NC(=O)C(C)OC(=O)c2cc(=O)[nH]c3ccc(S(=O)(=O)Nc4ccc(F)cc4)cc23)cc1 (stereo unspecified)	KB-V1 MDR tox inconclusive, MCF10A rerep 21µM
